Values joined by “and” are separate entries in the source; they are usually repeats but may differ in a detail not shown here. Equal values may be shown once. The panel holds about 83,000 compounds, 20% with a hit somewhere; the sample as a whole holds those more often.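 Results are percent growth after 48 hours of single-concentration exposure. 100 means growth as in untreated cells, lower positive values show inhibition; negative values down to -100 show cell death.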 Active and inactive are the calls of the source. Rule for the calls: active = growth percent below 10; inactive = the rest.
What was measured:
Assay in all cases: NCI-60 one-dose screen, 48 h (100 = growth as untreated, 0 = no growth, -100 = all killed)
Details in all cases: 10 µM
NCI-H23 lung = test system: NCI-H23 lung
NCI-H522 lung = test system: NCI-H522 lung
MALME-3M melanoma = test system: MALME-3M melanoma
MDA-MB-231 breast = test system: MDA-MB-231 breast
M14 melanoma = test system: M14 melanoma
SK-MEL-5 melanoma = test system: SK-MEL-5 melanoma
UACC-62 melanoma = test system: UACC-62 melanoma
LOX IMVI melanoma = test system: LOX IMVI melanoma
SK-MEL-28 melanoma = test system: SK-MEL-28 melanoma
SR leukemia = test system: SR leukemia
OVCAR-8 ovarian = test system: OVCAR-8 ovarian
OVCAR-5 ovarian = test system: OVCAR-5 ovarian
OVCAR-4 ovarian = test system: OVCAR-4 ovarian
SK-OV-3 ovarian = test system: SK-OV-3 ovarian
IGROV1 ovarian = test system: IGROV1 ovarian
HS 578T breast = test system: HS 578T breast
NCI/ADR-RES ovarian = test system: NCI/ADR-RES ovarian
T-47D breast = test system: T-47D breast
SW-620 colon = test system: SW-620 colon
MCF7 breast = test system: MCF7 breast

Measured: growth

N#Cc1c(-n2c(Br)c(Br)c3cc(Br)ccc32)[nH]c2c(Br)cc(Br)cc12
active: NCI-H23 lung -36.4% | NCI-H522 lung -14.8% | MALME-3M melanoma -17.4% | MDA-MB-231 breast -2.11% | M14 melanoma -32.4% | SK-MEL-5 melanoma -76.8% | UACC-62 melanoma -30.8% | LOX IMVI melanoma -25.2% | SK-MEL-28 melanoma 5.46% | SR leukemia 0.987% | OVCAR-8 ovarian 1.23% | SK-OV-3 ovarian -44.3% | HS 578T breast -6.84% | NCI/ADR-RES ovarian -2.1% | T-47D breast -13% | SW-620 colon 4.15% | MCF7 breast -13.6%
inactive: OVCAR-5 ovarian 33% | OVCAR-4 ovarian 20.4% | IGROV1 ovarian 25.4%

C[C@@H]1CCC/C=C/[C@H]2C[C@@H](O)C[C@@H]2[C@@H](O)/C=C/C(=O)O1
inactive: UACC-62 melanoma 25.9% | SK-MEL-28 melanoma 18.3% | OVCAR-5 ovarian 30.5% | OVCAR-4 ovarian 22.1% | HS 578T breast 42% | SW-620 colon 10.3% | MCF7 breast 10.8%
active: NCI-H23 lung 5.85% | NCI-H522 lung -26.3% | MALME-3M melanoma -7.08% | MDA-MB-231 breast -62.2% | M14 melanoma 6.74% | SK-MEL-5 melanoma -92.8% | LOX IMVI melanoma -70% | SR leukemia 1.7% | OVCAR-8 ovarian 3.04% | SK-OV-3 ovarian 8.48% | IGROV1 ovarian 5.5% | NCI/ADR-RES ovarian 9.17% | T-47D breast 7.4%

CN1C(=O)[C@]23SSC1(C)C(=O)N2[C@H]1Nc2ccccc2C1([C@@]12c4ccccc4N[C@@H]1N1C(=O)C4(C)SS[C@]1(C(=O)N4C)[C@H]2O)[C@@H]3O (stereo partly specified)
active: NCI-H23 lung -66.4% | NCI-H522 lung -84.4% | MALME-3M melanoma -81.5% | MDA-MB-231 breast -52.1% | M14 melanoma -90% | SK-MEL-5 melanoma -99% | UACC-62 melanoma -79.2% | LOX IMVI melanoma -89.9% | SK-MEL-28 melanoma -96.5% | SR leukemia 0.169% | OVCAR-8 ovarian -76.1% | OVCAR-5 ovarian -66.2% | OVCAR-4 ovarian -98.7% | SK-OV-3 ovarian -98.8% | IGROV1 ovarian -71.7% | HS 578T breast -49.4% | NCI/ADR-RES ovarian -19.4% | T-47D breast -81.3% | SW-620 colon -88.2% | MCF7 breast -77.4%

CC(C)=CCc1c2c(c(O)c3c1O[C@]14C(=C[C@@H]5C[C@H]1C(C)(C)O[C@@]4(C/C=C(/C)C(=O)O)C5=O)C3=O)C=CC(C)(C)O2
active: NCI-H23 lung -45.4% | NCI-H522 lung -70.9% | MALME-3M melanoma -70.4% | MDA-MB-231 breast -56.1% | M14 melanoma -50.1% | SK-MEL-5 melanoma -98.9% | UACC-62 melanoma -69.4% | LOX IMVI melanoma -95.6% | SK-MEL-28 melanoma -88.2% | SR leukemia -3.62% | OVCAR-8 ovarian -59.4% | OVCAR-5 ovarian -80.5% | OVCAR-4 ovarian -63.6% | SK-OV-3 ovarian -38.9% | IGROV1 ovarian -55.2% | HS 578T breast -11.1% | NCI/ADR-RES ovarian 4.39% | T-47D breast -40.7% | SW-620 colon -75.1% | MCF7 breast -61%

CC1=C2C(=C[C@@](C)(COC(=O)c3ccc(S(=O)(=O)F)cc3)[C@@H]2OC(=O)c2ccc(S(=O)(=O)F)cc2)C(=O)[C@](C)(O)C12CC2
active: NCI-H23 lung -21.4% | NCI-H522 lung -52% | MALME-3M melanoma -57.3% | MDA-MB-231 breast 1.44% | M14 melanoma -46.3% | SK-MEL-5 melanoma -96.9% | UACC-62 melanoma -38.7% | LOX IMVI melanoma 6.84% | SK-MEL-28 melanoma 7.54% | OVCAR-8 ovarian 5.91% | OVCAR-5 ovarian 4.81% | OVCAR-4 ovarian -9.11% | SK-OV-3 ovarian -9.96% | IGROV1 ovarian 0.149% | NCI/ADR-RES ovarian 9.12% | T-47D breast -20% | SW-620 colon -3.99% | MCF7 breast 6.34%
inactive: SR leukemia 16.3% | HS 578T breast 33.4%

COc1cc2c(O[C@@H]3OC[C@H](OC(C)=O)[C@H](OC(C)=O)[C@H]3O)c3c(c(-c4ccc5c(c4)OCO5)c2cc1OC)C(=O)OC3
inactive: NCI-H23 lung 46.3% | MALME-3M melanoma 39.3% | MDA-MB-231 breast 13.7% | OVCAR-8 ovarian 24.3% | OVCAR-5 ovarian 73% | OVCAR-4 ovarian 51.4% | SK-OV-3 ovarian 23.8% | IGROV1 ovarian 47.9% | HS 578T breast 60.3% | NCI/ADR-RES ovarian 37.7% | SW-620 colon 14.1% | MCF7 breast 36.9%
active: NCI-H522 lung 4.7% | M14 melanoma -17.9% | LOX IMVI melanoma -53.7% | SR leukemia 2.16% | T-47D breast -2.78%

C/C=C/CC(C)C(O)[C@H](NC(=O)[C@@H]1CCCN1C(=O)C(C)(C)NC(=O)CCCCCCCCC)C(=O)N[C@@](C)(CC)C(=O)N[C@@H](CCC(N)=O)C(=O)N[C@H](CCC(N)=O)C(=O)NC(C)(C)C(=O)NC(C)(C)C(=O)N[C@@H](CCC(N)=O)C(=O)N[C@H](CC(C)C)C(=O)N[C@H](CO)CC(C)C (stereo partly specified)
-19.1% (active) and 54.4% (inactive): UACC-62 melanoma
-43.6% (active) and 20.4% (inactive): M14 melanoma
2.04% (active) and 49.9% (inactive): OVCAR-5 ovarian
-54.6% (active) and 12.6% (inactive): SK-MEL-5 melanoma
-2.63% (active) and 45.8% (inactive): MCF7 breast
5.65% (active) and 38.4% (inactive): OVCAR-8 ovarian
-32.1% (active) and 53.6% (inactive): MDA-MB-231 breast
inactive: NCI-H23 lung 15.6% and 49.3% | OVCAR-4 ovarian 81% and 87.9% | SK-OV-3 ovarian 37.6% and 80.8% | IGROV1 ovarian 34% and 72.2% | NCI/ADR-RES ovarian 19.7% and 35.4% | T-47D breast 28.6% and 52% | SW-620 colon 38.1% and 93%
active: NCI-H522 lung -32.9% and -26.1% | MALME-3M melanoma -65.1% and -22% | LOX IMVI melanoma -57.3% and 1.46% | SK-MEL-28 melanoma -92.6% and -78.4% | SR leukemia -32.1% and 8.34% | HS 578T breast -51.7% and -15.4%

Cc1ccc(CNc2nc3ccc(OC/C(=C/F)CN)cc3o2)cn1
inactive: NCI-H23 lung 88.4% | MALME-3M melanoma 105% | MDA-MB-231 breast 79.6% | M14 melanoma 99.8% | SK-MEL-5 melanoma 98% | UACC-62 melanoma 90.8% | LOX IMVI melanoma 88.4% | SK-MEL-28 melanoma 107% | SR leukemia 101% | OVCAR-8 ovarian 108% | OVCAR-5 ovarian 103% | OVCAR-4 ovarian 88.1% | SK-OV-3 ovarian 105% | IGROV1 ovarian 78.5% | HS 578T breast 101% | NCI/ADR-RES ovarian 102% | T-47D breast 101% | SW-620 colon 97.6% | MCF7 breast 88.8%

CCCCCCCCCC(=O)N[C@@](C)(CC)C(=O)N1CCC[C@H]1C(=O)N[C@@H](CC(C)C)C(=O)N[C@@](C)(CC)C(=O)N[C@@H](CCC(N)=O)C(=O)N[C@H](CCC(N)=O)C(=O)NC(C)(C)C(=O)NC(C)(C)C(=O)N[C@@H](CCC(N)=O)C(=O)N[C@H](CC(C)C)C(=O)N[C@H](CO)CC(C)C
-31.3% (active) and 16.2% (inactive): SR leukemia
active: NCI-H23 lung -78.3% and -84.7% | NCI-H522 lung -84% and -82.6% | MALME-3M melanoma -89.7% and -98.6% | MDA-MB-231 breast -92.2% and -98.5% | M14 melanoma -80.7% and -65.5% | SK-MEL-5 melanoma -94.2% and -97.9% | UACC-62 melanoma -90.6% and -99.6% | LOX IMVI melanoma -87.8% and -92.7% | SK-MEL-28 melanoma -97.1% and -100% | OVCAR-8 ovarian -74.1% and -63.2% | OVCAR-5 ovarian -98.7% and -100% | OVCAR-4 ovarian -38.1% and -35.2% | SK-OV-3 ovarian -77.5% and -56.9% | IGROV1 ovarian -84.9% and -85.5% | HS 578T breast -70.1% and -58.6% | NCI/ADR-RES ovarian -82.9% and -77% | T-47D breast -6.91% and -59.3% | SW-620 colon -79.7% and -77.5% | MCF7 breast -76.7% and -77.6%

O=C(CCCc1ccc(N(CCCl)CCCl)cc1)OCc1ccccc1
inactive: NCI-H23 lung 89.3% | NCI-H522 lung 84.3% | MALME-3M melanoma 92% | MDA-MB-231 breast 103% | M14 melanoma 95.1% | SK-MEL-5 melanoma 93.7% | UACC-62 melanoma 77.8% | LOX IMVI melanoma 77.2% | SK-MEL-28 melanoma 101% | SR leukemia 42.2% | OVCAR-8 ovarian 89.7% | OVCAR-5 ovarian 117% | OVCAR-4 ovarian 105% | SK-OV-3 ovarian 108% | IGROV1 ovarian 87.8% | HS 578T breast 114% | NCI/ADR-RES ovarian 93.9% | T-47D breast 75.6% | SW-620 colon 91.1% | MCF7 breast 81.8%

C=C1[C@@H](C)C2[C@H](Cc3ccccc3)NC(=O)[C@]23[C@H](OC(C)=O)/C=C/[C@@](C)(O)C(=O)[C@@H](C)C/C=C/[C@H]3[C@@H]1O (stereo partly specified)
inactive: NCI-H23 lung 69.8% | NCI-H522 lung 22.3% | MALME-3M melanoma 81.2% | MDA-MB-231 breast 33% | M14 melanoma 51.3% | SK-MEL-5 melanoma 33.5% | UACC-62 melanoma 84.5% | SK-MEL-28 melanoma 87.1% | SR leukemia 43.2% | OVCAR-8 ovarian 74.6% | OVCAR-5 ovarian 96.1% | OVCAR-4 ovarian 34.7% | SK-OV-3 ovarian 15.1% | NCI/ADR-RES ovarian 98.5% | T-47D breast 81.6% | SW-620 colon 77.2% | MCF7 breast 23.3%
active: LOX IMVI melanoma 1.65% | IGROV1 ovarian 8.46% | HS 578T breast 9.13%

C[C@@H]1C[C@H]2C(=O)O[C@@H](C)C(NC(=O)[C@H](Cc3cc(F)cc(F)c3)NC(=O)Nc3ccc(OS(=O)(=O)F)cc3)C(=O)N3CCC[C@H]3C(=O)N3CCO[C@H](C)[C@H]3C(=O)N[C@@H](CO)C(=O)N2C1 (stereo partly specified)
inactive: NCI-H23 lung 36.1% | NCI-H522 lung 20.3% | MALME-3M melanoma 39% | MDA-MB-231 breast 32% | M14 melanoma 23.6% | UACC-62 melanoma 23.5% | SK-MEL-28 melanoma 40.5% | SR leukemia 25.3% | OVCAR-8 ovarian 23.6% | OVCAR-5 ovarian 33.4% | OVCAR-4 ovarian 26.2% | SK-OV-3 ovarian 18.7% | IGROV1 ovarian 47.4% | HS 578T breast 40.2% | NCI/ADR-RES ovarian 99.2% | T-47D breast 33% | SW-620 colon 39% | MCF7 breast 16.8%
active: SK-MEL-5 melanoma -6.32% | LOX IMVI melanoma 7.58%
